Results filed as inconclusive are left out. Calls of active or inactive are those of the source.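 How the source made its calls, unless noted: active means inhibition over a set limit, the all-compound mean plus 3 SD, in both replicate runs; inconclusive means over that limit in just one replicate run; inactive means at or under that limit in both runs.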
How the values were obtained:
[1] = Her2 expression decrease, cell viability multiplex – SKBR3 breast tumor cells, AlphaScreen, ATP viability, primary screen (AID 461;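 active means Her2 level under about 52% in both replicate screens, with viability over 70% of control, limit read from the data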;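 on Her2 level: lower value means less Her2 protein in the cells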;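 on viability: percent of carrier control wells set as 100% viability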); settings: SKBR3 Her2 protein level, 18-24 h, measured here: SKBR3 viability, ATP luminescence, at 10 µM
[2] = biological target: Receptor tyrosine-protein kinase erbB-2 (Homo sapiens) (UniProt P04626); assay: as above; settings: 18-24 h, at 10 µM, stronger effect = lower value
Sequence of Receptor tyrosine-protein kinase erbB-2 (Homo sapiens) (P04626 whole entry, looked up): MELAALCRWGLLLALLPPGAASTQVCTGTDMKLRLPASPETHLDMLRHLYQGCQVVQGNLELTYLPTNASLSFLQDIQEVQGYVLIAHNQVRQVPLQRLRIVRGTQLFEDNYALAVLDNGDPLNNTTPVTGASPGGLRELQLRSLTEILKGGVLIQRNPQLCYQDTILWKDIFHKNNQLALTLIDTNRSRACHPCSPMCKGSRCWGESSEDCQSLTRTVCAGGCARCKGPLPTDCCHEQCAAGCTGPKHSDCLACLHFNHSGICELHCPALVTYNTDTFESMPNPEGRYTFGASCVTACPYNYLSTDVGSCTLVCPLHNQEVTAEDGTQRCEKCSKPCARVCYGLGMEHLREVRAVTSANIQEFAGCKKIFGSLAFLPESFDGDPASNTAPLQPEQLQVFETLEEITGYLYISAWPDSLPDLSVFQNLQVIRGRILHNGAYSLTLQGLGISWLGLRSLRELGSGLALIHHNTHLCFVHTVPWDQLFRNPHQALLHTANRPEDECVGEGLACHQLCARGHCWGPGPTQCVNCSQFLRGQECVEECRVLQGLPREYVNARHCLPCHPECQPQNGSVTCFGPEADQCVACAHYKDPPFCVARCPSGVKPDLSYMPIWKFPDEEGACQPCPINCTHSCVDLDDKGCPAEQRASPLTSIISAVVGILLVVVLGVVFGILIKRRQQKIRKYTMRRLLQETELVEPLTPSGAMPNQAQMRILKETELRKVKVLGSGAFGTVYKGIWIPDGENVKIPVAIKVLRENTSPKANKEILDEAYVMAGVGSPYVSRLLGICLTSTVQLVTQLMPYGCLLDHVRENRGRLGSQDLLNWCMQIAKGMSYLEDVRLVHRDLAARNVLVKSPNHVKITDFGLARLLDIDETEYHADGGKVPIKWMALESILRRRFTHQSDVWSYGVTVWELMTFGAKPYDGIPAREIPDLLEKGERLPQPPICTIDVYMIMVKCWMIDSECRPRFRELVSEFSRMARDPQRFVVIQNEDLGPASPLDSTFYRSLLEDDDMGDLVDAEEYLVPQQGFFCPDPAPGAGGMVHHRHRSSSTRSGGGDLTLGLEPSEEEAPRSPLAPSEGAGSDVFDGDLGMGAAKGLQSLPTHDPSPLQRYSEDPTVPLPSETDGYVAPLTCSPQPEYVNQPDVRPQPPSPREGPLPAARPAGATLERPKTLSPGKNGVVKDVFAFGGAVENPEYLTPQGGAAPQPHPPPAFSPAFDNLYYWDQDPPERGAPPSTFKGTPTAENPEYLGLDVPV

[3] = reduced viability of SK-BR-3 breast cancer cells – cell-based, 24 h, human, pilot screen (AID 572;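 active means viability at or below 10% of carrier control in both of two separate runs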;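 further: compound exposure lasted between 18 and 24 h rather than exactly 24 h; 100% = carrier-treated control wells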); settings: SK-BR-3 viability, CellTiter-Glo luminescence, at 10 µM, stronger effect = lower value
[4] = HUVEC growth inhibition – cell-based, human, primary screen (AID 575;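 active means viability at or below 30% in both replicate assays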;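 further: 100% = median of untreated cell wells with 0.1% DMSO on each plate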); settings: HUVEC proliferation, CellTiter-Glo luminescence, 72 h; at 10 µM; stronger effect = lower value
[5] = H69AR cell proliferation blockers – human, duplicate replicates, primary screen (AID 580;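 active means viability at or under a set limit in both replicates, limit being median viability minus 3 SD, cut at about 48% in these data, passing the limit was not always enough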;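 further: 100% = mean luminescence of untreated wells and 0% = no signal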); settings: H69AR lung tumor cells viability, ATP luminescence, 72 h; at 10 µM; stronger effect = lower value
[6] = MRP1 drug-resistance reversers in H69AR cells – cell-based, doxorubicin co-treatment, pilot screen (AID 601;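 active means viability loss from added drug above about 55%, and viability with drug at most 40%, in both replicates, limit read from the data, passing the limit was not always enough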); settings: CellTiter-Glo, 72 h, at 10 µM; for differential viability (reversal): stronger effect = higher value
[7] = yeast transport mutant growth inhibition pilot in 384-well plates, post-Golgi transport modulator project (AID 636; in the data active means inhibition above about 31%); settings: absorbance 615 nm, about 18 h, stronger effect = higher value
[8] = growth suppression of yeast trafficking mutant, preliminary HTS, modulators of trafficking downstream of Golgi apparatus project, 1536-format plate, OD 615 nm (AID 637; in the data active means inhibition above about 30%); settings: yeast transport mutant growth, absorbance 615 nm, 18 h; stronger effect = higher value
[9] = S. cerevisiae growth inhibition in permissive medium (OD615), pilot counter-assay for S. cerevisiae lifespan shortening project, permissive growth control (AID 705;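 active means growth inhibition above 25% in both replicates, a cutoff set 3 SD above the mean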); settings: OD615, 24 h, at 10 µM, stronger effect = higher value
[10] = S. cerevisiae growth inhibition in restrictive medium, OD615, pilot screen, restrictive growth control, yeast lifespan reduction project (AID 706;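 active means growth inhibition above a set limit, 3 SD over mean compound inhibition, in both replicates, cut at about 43% in these data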;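 further: modified DeaD lifespan yeast strain shifted to restrictive glucose medium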); settings: OD615, 48 h, at 10 µM, stronger effect = higher value
[11] = doxorubicin toxicity protection in MRP-1 cells – H69AR cells, CellTiter-Glo, duplicate, MRP-1 activator project, pilot screen (AID 807;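 active means viability increase at or above a cutoff of the median across tested compounds plus 3 SD, cut at about 8.5% in these data, passing the limit was not always enough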;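 further: compound pretreatment 18-22 h then 72 h combined with doxorubicin; 0% = doxorubicin alone and 100% = vehicle without doxorubicin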); settings: H69AR viability with doxorubicin, CellTiter-Glo luminescence; at 10 µM; stronger effect = higher value
[12] = viability of HCT116 without oncogenic beta-catenin – human colon tumor cells, pilot screen (AID 823;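 active means cell viability at or below a set limit in both duplicate runs, the limit being the all-compound median minus 4 SD, cut at about 23% in these data, passing the limit was not always enough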;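 further: 0% = wells killed by 20 µM Hyamine and 100% = untreated DMSO cell wells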); settings: HCT116 beta-catenin knockout viability, CellTiter-Glo, 60 h; at 10 µM; stronger effect = lower value
[13] = RAM pathway blockade in budding yeast – dse1pr::URA3 reporter, 5-FOA selection, pilot screen (AID 869);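 further: 0% = DMSO wells with no growth and 100% = 10 µM 1-NA-PP1 with full growth; RAM network block rescues cells from 5-FOA so hits raise OD615 growth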; settings: S. cerevisiae dse1pr::URA3 5-FOA growth, OD615, 2 d; at 10 µM; stronger effect = higher value; strain carries analog-sensitive mutant Cbk1 kinase
[14] = RAM signaling pathway blockade in yeast – S. cerevisiae, Pdr1DBD-CYC8 efflux-inhibited sensitized strain, primary screen (AID 1298;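 active means RAM network inhibition above 8.4% in each of two replicates, 3 SD over the compound average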;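 further: 0% = DMSO untreated cells without growth and 100% = 10 µM 1-NA-PP1 full growth; higher means more yeast growth rescued from 5-FOA killing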); settings: S. cerevisiae cbk1-as DSE1-URA3 strain, 5-FOA growth OD615, 2 d; at 50 µM; stronger effect = higher value
[15] = viability of PTEN-null HCT116 cells – cell-based, HCT116 clonal line, CellTiter-Glo, pilot screen (AID 824;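 active means viability at or below 27.92% in each of two runs, the all-compound median minus 4 SD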;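 further: 0% = 20 µM Hyamine control and 100% = vehicle cell control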); settings: HCT116 PTEN-deleted viability, 60 h, at 10 µM, stronger effect = lower value
[16] = H69AR cells + 2 uM doxorubicin, measured here: viability with 2 uM doxorubicin, stronger effect = lower value
[17] = H69AR cells, compound alone cytotoxicity

| Compound | viability [1] [%] | Her2 level [2] | viability [3] | viability [4] | viability [5] | differential viability (reversal) ([6]; H69AR cells + 2 uM doxorubicin) | viability [6, 16] [%] | viability [6, 17] [%] | inhibition [7] | inhibition [8] | growth inhibition [9] | growth inhibition [10] | viability increase [11] | viability [12] | inhibition [13] | RAM network inhibition [14] | viability [15] |
| --- | --- | --- | --- | --- | --- | --- | --- | --- | --- | --- | --- | --- | --- | --- | --- | --- | --- |
| CCc1ccc(N2CC(C(=O)OCC(=O)NC3CCS(=O)(=O)C3)CC2=O)cc1 (stereo not drawn) | 100 | 112% (inactive) | 100% (inactive) | 98.6% (inactive) | 103% (inactive) | 3.14% (inactive) | 99.5 | 103 | 3.12% (inactive) | 7.54% (inactive) | -17% (inactive) | 1.96% (inactive) | 1.23% (inactive) | 96.5% (inactive) | 0.795% (inactive) | 3.33% (inactive) |  |
| COc1ccc(S(=O)(=O)N(CC(=O)N2CCN(c3ccccc3OC)CC2)c2ccccc2)cc1 | 74 | 108% (inactive) | 74% (inactive) | 51.8% (inactive) | 86.8% (inactive) | -8.61% (inactive) | 95.4 | 86.8 | -6.35% (inactive) | -2.3% (inactive) | -11.3% (inactive) | -11.3% (inactive) | 5.84% (inactive) | 67.2% (inactive) | 0.87% (inactive) | 2.02% (inactive) | 72.3% (inactive) |
| Cc1nc2ccc(Br)cn2c1NC(C)(C)C | 89.5 | 103% (inactive) | 89.5% (inactive) | 101% (inactive) | 86.8% (inactive) | 0.425% (inactive) | 86.3 | 86.8 | -6.58% (inactive) | -10.3% (inactive) | -13.4% (inactive) | 4.22% (inactive) | -2.98% (inactive) | 89.2% (inactive) | 1.55% (inactive) | 1.46% (inactive) |  |
| O=C(Oc1ccc2ccc(OC(=O)N3CCOCC3)cc2c1)N1CCOCC1 | 96.5 | 96% (inactive) | 96.5% (inactive) | 108% (inactive) | 84% (inactive) | -5.42% (inactive) | 89.5 | 84 | -0.13% (inactive) | -2.5% (inactive) | -14.7% (inactive) | -15.1% (inactive) | 1.51% (inactive) | 92.2% (inactive) | 1.12% (inactive) | 4.57% (inactive) | 87.7% (inactive) |
| O=C(c1ccco1)N1CCN(C(=O)c2sccc2-c2ccccc2)CC1 | 93 | 104% (inactive) | 93% (inactive) | 86.2% (inactive) | 83% (inactive) | -6.79% (inactive) | 89.8 | 83 | 2.3% (inactive) | -4.92% (inactive) | -18.7% (inactive) | -9.14% (inactive) | -5.64% (inactive) | 94.6% (inactive) | 2.49% (inactive) | 4.79% (inactive) |  |
| C(/CCc1ccccc1)=N\n1cnnc1 | 105 | 94.5% (inactive) | 105% (inactive) | 117% (inactive) | 99% (inactive) | 9.93% (inactive) | 89.1 | 99 | -5.07% (inactive) | 8.03% (inactive) | -14.7% (inactive) | 1.89% (inactive) | -1.24% (inactive) | 102% (inactive) | 0.44% (inactive) | 5.92% (inactive) |  |
| CCOCCn1c(CN2CCN(CC)CC2)nc2c1c(=O)n(C)c(=O)n2C | 121 | 109% (inactive) | 121% (inactive) | 94.2% (inactive) | 91.8% (inactive) | 4.7% (inactive) | 87.1 | 91.8 | -1.6% (inactive) | -4.33% (inactive) | 5.99% (inactive) | 1.91% (inactive) | -1.7% (inactive) | 103% (inactive) | 1.31% (inactive) | -1.34% (inactive) | 97.6% (inactive) |
| Cc1ccc(SCC(=O)NCCN2C(=O)CSC2=O)c(C)c1 | 99.5 | 110% (inactive) | 99.5% (inactive) | 92.3% (inactive) | 87.7% (inactive) | -1.79% (inactive) | 89.5 | 87.7 | 0.52% (inactive) | -0.83% (inactive) | -14.8% (inactive) | -3.53% (inactive) | -0.38% (inactive) | 111% (inactive) | 1.09% (inactive) | 3.32% (inactive) |  |
| Nn1c(Cc2ccccc2F)nnc1SCC(=O)N1CC(=O)Nc2ccccc21 | 112 | 94.5% (inactive) | 112% (inactive) | 109% (inactive) | 84.1% (inactive) | -1.98% (inactive) | 86.1 | 84.1 | -2.86% (inactive) | -10.7% (inactive) | -11.9% (inactive) | -7.2% (inactive) | -2.14% (inactive) | 114% (inactive) | 2.1% (inactive) | 3.29% (inactive) |  |
| CCOc1ccc(NC(=O)CSc2nccn2C)cc1 | 103 | 85.5% (inactive) | 103% (inactive) | 82.7% (inactive) | 99.7% (inactive) | 6.7% (inactive) | 93 | 99.7 | -4.34% (inactive) | 0.83% (inactive) | -14.8% (inactive) | -9.37% (inactive) | -1.79% (inactive) | 106% (inactive) | 2.29% (inactive) | 7.99% (inactive) |  |
